Bioassay records (PubChem)
Pf growth 48h – Primary qHTS for delayed death inhibitors of the malarial parasite plastid, 48 hour incubation; P. falciparum luciferase growth in erythrocytes, 48 h; Potency, µM (series often up to 28.7 µM), for inactives: top-dose activity change, negative = inhibition, usual class: inhibitors; actives 5.9% (n = 310,000); AID 504832, 2011
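Erythrocytes infected with P. falciparum carrying an integrated firefly luciferase reporter (2% hematocrit, 0.1% parasitemia final) were exposed to compounds in RPMI 1640 with 0.5% Albumax at 37 C, 5% CO2. Growth inhibition was scored as reduced luminescence.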
HCV inhibitor – qHTS Assay for Inhibitors of Hepatitis C Virus (HCV) | Potency, µM (top dose mostly 41.8 µM), for the others: at the top dose activity change, negative = inhibition, most hits filed as inhibitors | actives 3.4% (n = 340,000) | Huh7.5.1 HCVcc-Cre infection, luciferase reporter, 44 h
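Cells (1,000/well) were plated 4 h before compound, then infected with HCVcc-Cre virus (~0.5 moi). After 44 h further culture, infection was read as luciferase luminescence following a 15 min substrate incubation at room temperature.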
Pf growth 96h – Primary qHTS for delayed death inhibitors of the malarial parasite plastid, 96 hour incubation | actives 6.9% (n = 320,000) | AID 504834, 2011 | P. falciparum luciferase reporter growth, 96 h | Potency, µM (top dose mostly 28.7 µM), for the others: at the top dose activity change, negative = inhibition, usual class: inhibitors
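Delayed-death screen, second-generation endpoint: infected erythrocytes, 2% hematocrit, 0.05% parasitemia final; 96 hours at 37 C, 5% CO2; luciferase detection reagent; luminescence decrease equals reduced growth.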
AMA1 RON2 block – qHTS for Inhibitors of AMA1-RON; Towards Development of Antimalarial Drug Lead: Primary Screen | AlphaScreen AMA1-biotinylated RON2 peptide binding | actives 0.2% (n = 360,000) | Potency, µM (doses to about 58.2 µM), for inactives: at the highest dose activity change, negative = inhibition, actives largely listed as inhibitors | AID 720542, 2013 | Plasmodium falciparum AMA1 (3D7) - RON2 peptide interaction;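 further: 0% = vehicle wells and -100% = peptide control; nearly all actives have a fitted effect of over 45% in size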
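AMA1 (3D7) with his tag at 25 nM final met compounds first, then biotinylated RON2 peptide at 25 nM; detection used donor plus acceptor beads, 10 µg/mL apiece, read by AlphaScreen after 30 min at room temperature.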
* = called active by the depositor; i = inactive; ? = inconclusive; / = no result given; [ ] = another dose, or the depositor's remark. The list is not random: actives were taken first. Their share in the collection is about 11%. The call rests on the fitted dose curve; in most records, active means well fitted curve in the direction sought with a large enough effect; inconclusive means small, poorly fitted or top-dose-only effect, or another doubt; inactive means no such curve, though single readings can be large; an effect the other way counts as inactive or inconclusive. Unless noted, on the % scale 0 is the no-effect control and ±100 the full control effect; potency means the concentration at half of the fitted maximal effect.

SMILES	Pf growth 48h	HCV inhibitor	Pf growth 96h	AMA1 RON2 block
Cc1nc2ccccc2c(=O)n1/N=C/c1ccc(C(C)C)cc1	42%	25µM*	50%	4%
COC(=O)C1=C(N)c2c(F)cccc2C1(C#N)c1ccc(F)cc1 (stereo not given)	/	13%	?	-3%
NC1=NC(=O)/C(=C/c2cn(Cc3ccccc3)c3ccccc23)S1	2.1µM*	?	?	-13%
COc1cc(/C=N/NC(=O)c2cc(-c3cccn3C)n[nH]2)cc(OC)c1OC	6.6µM*	-6%	23%	13%
C=C(C)CSc1nc2c(c(=O)[nH]c(=O)n2C)n1Cc1ccccc1	?	?	?	14%
Cc1cccc(C)c1NC(=O)CSc1nnc(-c2ccco2)n1N	-1%	12%	?	16%
CC(=O)Nc1ccc(NC(=O)C(=O)NCC(c2ccco2)N2CCc3ccccc32)cc1 (stereo not given)	13µM*	-13%	10µM*	-4%
Cn1c2ccccc2c2ccc3c(c21)C(=O)C=CC3=O	/	?	/	-4%
CCOc1ccc(Br)cc1S(=O)(=O)NCc1ccncc1	-1%	-25%	13µM*	10%
Cc1ccc(Cn2c(C(C)Nc3nc(-c4ccc(F)cc4)cs3)nc3cc(C(F)(F)F)ccc32)cc1 (stereo not given)	/	-5%	/	27%
O=c1[nH][nH]c(=O)c2nc(Nc3ccccc3)ncc12	/	2%	/	34%
Cc1ccc(NC(=O)c2ccc(-c3nn(C)c(=O)c4ccccc34)cc2)c(C)c1	/	?	6.6µM*	-8%
COc1ccc(C(=O)COC(=O)c2cc(=O)c3ccccc3o2)cc1	/	14%	/	9%
COc1ccc(C(=O)NC(=S)NNC(=O)c2cnccn2)cc1	2.6µM*	?	?	3%
CCCC(C(=O)Nc1ccc(C)c(S(=O)(=O)N2CCOCC2)c1)c1ccccc1 (stereo not given)	10µM*	-20%	?	13%
Cn1c(=O)[nH]c(=O)c2c1nc(SCC(=O)Nc1ccccc1)n2Cc1ccccc1	12µM*	11µM*	9.3µM*	-11%
Cc1ccc(S(=O)(=O)Nc2ccc3nc(N)sc3c2)cc1	-12%	13µM*	/	-6%
CCCN(CC(=O)Nc1ccccc1C)C(=O)c1ccc(S(=O)(=O)N2CCCCCC2)cc1	?	-19%	?	13%
CC1(C)CC(=O)C2=C(C1)O[C@@]1(CCCCN3C(=O)c4ccccc4C3=O)Cc3ccccc3C2O1	1.7µM*	/	1.7µM*	/
O=C(NC1CCCC1)c1ccc(Cl)c(S(=O)(=O)N2CCOCC2)c1	4.7µM*	-10%	9%	9%
CC[C@@H](CC1CCCCC1)C(=O)N(Cc1ccccc1)c1ccccc1	/	10µM*	/	32%
Cc1ccc(C(=O)c2oc3ccccc3c2NC(=O)c2cc(-c3cc(C)ccc3O)n[nH]2)cc1	0.33µM*	-30%	0.33µM*	132%
COC(=O)c1ccc(NC(=S)NCCC2=CCCCC2)cc1	34%	-14%	?	5%
O=S(=O)(Nc1ccccn1)c1ccc(C2CCCCC2)cc1	-6%	9%	9.3µM*	?
O=C(COc1ccc(Br)cc1)Nc1ccc(N2CCOCC2)cc1N1CCOCC1	?	-3%	?	1%
SMILES	Pf growth 48h	HCV inhibitor	Pf growth 96h	AMA1 RON2 block
CCO[C@@H]1OC(C(=O)N2CCN(Cc3ccccc3)CC2)=C[C@H](c2coc3ccccc3c2=O)[C@H]1CCCO	?	?	5.2µM*	-5%
CCN(CC)CCNCC(O)(c1ccc(Cl)cc1)c1ccc(Cl)cc1	?	?	12µM*	13%
Cc1cc(NC(=O)CSc2nc(C3CC3)nc3sc(C)c(C)c23)no1	-5%	3%	/	20%
COc1ccc(Cl)cc1NCC(=O)Nc1ccc(OC)c(S(=O)(=O)N2CCCCC2)c1	9.3µM*	?	?	-18%
COc1cc(S(=O)(=O)NCc2ccccn2)ccc1Cl	27%	4%	17%	29%
CCOC(=O)Cn1c(N2CCOCC2)nc2c1c(=O)[nH]c(=O)n2C	-7%	12%	12µM*	2%
COCC(=O)N1CCC(Oc2ccc(C(=O)N3CCSCC3)cc2)CC1	18%	9%	34%	-20%
Cc1nonc1C1CCCN1C(=O)c1cc(COc2ccc(F)cc2Cl)on1 (stereo not given)	2%	?	?	-6%
COC(=O)c1csc(S(=O)(=O)N2CCOCC2)c1OC	-12%	8%	-13%	-1%
COc1ccc(-c2[nH]c(-c3ccc(Cl)cc3)nc2SCC(=O)Nc2nccs2)cc1	?	?	-82%	22%
CCN(CC)c1ccc(CN(C)CCc2ccc(OC)c(OC)c2)cc1	-10%	?	?	-17%
Cc1nnc(SCC(=O)c2cc(C)n(-c3c(C)n(C)n(-c4ccccc4)c3=O)c2C)s1	8%	-2%	-5%	9%
CCN(CC)S(=O)(=O)c1ccc(NC(=O)c2ccc(Sc3nncn3C)c([N+](=O)[O-])c2)cc1	12µM*	-13%	?	-9%[2.32 µM]
O=C(N/N=C/c1ccc2cccnc2c1)c1nc2ccccc2c(=O)[nH]1	46%	14%	41%	-12%
CCC(C)[C@H](NC(=O)N1CC(=O)Nc2ccccc21)C(=O)Nc1nccs1 (stereo not given in full)	-7%	16%	?	12%
Cc1ccc(-c2nc(Nc3ccc(O)cc3)c3ccccc3n2)cc1	/	7.1µM*	-1%	3%
COc1cc(C(=O)Nc2ccc(C(=O)c3cccs3)cc2)cc(OC)c1OC	?	?	9.3µM*	-16%
Cc1ccc(NC(=S)N(CCN(C)C)Cc2cc3cc(C)cc(C)c3[nH]c2=O)cc1	?	?	22%	22%
COc1cc(Nc2nc(-c3ccccc3)c3cc(C)ccc3n2)cc(OC)c1OC	?	10µM*	3%	-26%
CCN(CC)Cc1nc2c(c(=O)[nH]1)C1(CCCC1)Cc1ccccc1-2	?	?	12µM*	10%
C=CCSC1=N/C(=C\c2ccc(C(=O)O)cc2)C(=O)S1	12%	7%	0%	-8%
CCOC(=S)SCC(=O)Nc1nc(-c2ccccc2)cs1	?	-10%	?	-18%
Cc1cccc(CN(C)C)c1OC(=O)N(C)C	19%	15%	5.9µM*	10%
